Data reported in the supplement of paper PMC10849652.
About 7,900 targets were measured; listed, in parts, are those with a hit and a random draw of the rest. About 0.6% of all pairs of compound and target were hits.

Columns and labels:
Assay in all cases: log2 fold change, soluble protein after heating vs DMSO (PISA); higher = thermal stabilisation; K562 cells, 10 uM, 30 min; active = over 0.2 and 3.5 SD of the protein, either way, in both replicates (recomputed)
[1] = compound: COC1=CC=C(C=C1)CN2C=CC3=C2C=C(C=C3)C(=O)NO
How it was run: (§1)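 Soluble protein was defined as the supernatant after 21,000xg for 90 min. It came from K562 cells at 2×10^6 cells/mL given 10 μM compound for 30 min, heated in aliquots for 3 min across 48°C-58°C, pooled, and extracted in PBS with 0.5% NP-40 at 4°C, and was quantified by TMTpro 16plex LC-MS/MS with equalised channel sums. Thermal stability against control samples, from duplicates, is reported as log2 fold change.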

filanesib = compound: CON(C)C(=O)N1N=C(c2cc(F)ccc2F)S[C@@]1(CCCN)c1ccccc1 [filanesib]
How it was run: as §1

zotarolimus = compound: CO[C@H]1C[C@@H]2CC[C@@H](C)[C@@](O)(O2)C(=O)C(=O)N2CCCC[C@H]2C(=O)O[C@H]([C@H](C)C[C@@H]2CC[C@H](n3cnnn3)[C@H](OC)C2)CC(=O)[C@H](C)/C=C(\C)[C@@H](O)[C@@H](OC)C(=O)[C@H](C)C[C@H](C)/C=C/C=C/C=C/1C [zotarolimus]
How it was run: as §1

idasanutlin = compound: COc1cc(C(=O)O)ccc1NC(=O)[C@@H]1N[C@@H](CC(C)(C)C)[C@](C#N)(c2ccc(Cl)cc2F)[C@H]1c1cccc(Cl)c1F [idasanutlin]
How it was run: as §1

alisertib = compound: COc1cc(Nc2ncc3c(n2)-c2ccc(Cl)cc2C(c2c(F)cccc2OC)=NC3)ccc1C(=O)O [alisertib]
How it was run: as §1

[2] = compound: COc1cc2nc(-c3cc(F)ccc3O)nc(N[C@@H]3CNC[C@H]3C(C)(C)O)c2cc1OC
How it was run: as §1

gefitinib = compound: COc1cc2ncnc(Nc3ccc(F)c(Cl)c3)c2cc1OCCCN1CCOCC1 [gefitinib]
How it was run: as §1

[3] = compound: COc1cccc2cc(-c3nc([C@H]4CC[C@H](C(=O)O)CC4)n4ncnc(N)c34)[nH]c12
How it was run: as §1

lapatinib = compound: CS(=O)(=O)CCNCc1ccc(-c2ccc3ncnc(Nc4ccc(OCc5cccc(F)c5)c(Cl)c4)c3c2)o1 [lapatinib]
How it was run: as §1

pictilisib = compound: CS(=O)(=O)N1CCN(Cc2cc3nc(-c4cccc5[nH]ncc45)nc(N4CCOCC4)c3s2)CC1 [pictilisib]
How it was run: as §1

[4] = compound: CS(=O)(=O)c1ccc(-c2cnc(N)c(C(=O)Nc3ccccc3)n2)cc1
How it was run: as §1

crizotinib = compound: C[C@@H](Oc1cc(-c2cnn(C3CCNCC3)c2)cnc1N)c1c(Cl)ccc(F)c1Cl [crizotinib]
How it was run: as §1

[5] = compound: C[C@@H]1COCCN1C2=NC(=NC(=C2)C3(CC3)S(=O)(=O)C)C4=C5C=CNC5=CC=C4
How it was run: as §1

[6] = compound: C[C@H](C1=CC=C(C=C1)C(=O)NC2=C3C=CNC3=NC=C2)N
How it was run: as §1

duvelisib = compound: C[C@H](Nc1ncnc2nc[nH]c12)c1cc2cccc(Cl)c2c(=O)n1-c1ccccc1 [duvelisib]
How it was run: as §1

gandotinib = compound: Cc1cc(Nc2cc(CN3CCOCC3)c3nc(C)c(Cc4ccc(Cl)cc4F)n3n2)n[nH]1 [gandotinib]
How it was run: as §1

tozasertib = compound: Cc1cc(Nc2cc(N3CCN(C)CC3)nc(Sc3ccc(NC(=O)C4CC4)cc3)n2)n[nH]1 [tozasertib]
How it was run: as §1

[7] = compound: Cc1cc(SCc2sc(-c3ccc(C(F)(F)F)cc3)nc2C)ccc1OCC(=O)O
How it was run: as §1

doramapimod = compound: Cc1ccc(-n2nc(C(C)(C)C)cc2NC(=O)Nc2ccc(OCCN3CCOCC3)c3ccccc23)cc1 [doramapimod]
How it was run: as §1

ispinesib = compound: Cc1ccc(C(=O)N(CCCN)[C@@H](c2nc3cc(Cl)ccc3c(=O)n2Cc2ccccc2)C(C)C)cc1 [ispinesib]
How it was run: as §1

Measured: log2 fold change

GNAI3 (UniProt P08754)
inactive: [1] -0.041 | filanesib -0.002 | zotarolimus -0.081 | idasanutlin -0.004 | alisertib -0.124 | [2] 0.066 | gefitinib 0.118 | [3] -0.013 | lapatinib 0.009 | pictilisib 0.059 | [4] 0.121 | crizotinib 0.103 | [5] -0.122 | [6] 0.003 | duvelisib 0.002 | gandotinib 0.039 | tozasertib -0.023 | [7] -0.014 | doramapimod 0.036 | ispinesib -0.008

GATA1 (UniProt P15976)
inactive: [1] -0.023 | filanesib 0.001 | zotarolimus -0.05 | idasanutlin -0.034 | alisertib 0.02 | [2] 0.07 | gefitinib 0.014 | [3] -0.087 | lapatinib 0.008 | pictilisib -0.021 | [4] 0.03 | crizotinib 0.16 | [5] -0.032 | [6] 0.046 | duvelisib -0.061 | gandotinib 0.112 | tozasertib 0.031 | [7] -0.071 | doramapimod 0.017 | ispinesib -0.063

IDI1 isoform 2 (UniProt Q13907)
inactive: filanesib 0.026 | zotarolimus 0.033 | idasanutlin -0.006 | alisertib -0.003 | [2] 0.007 | gefitinib 0.024 | [3] 0.039 | lapatinib -0.014 | pictilisib 0.089 | [4] 0.052 | crizotinib 0.093 | [5] 0.062 | [6] -0.018 | duvelisib 0.069 | gandotinib 0.014 | tozasertib 0.057 | [7] -0.028 | doramapimod -0.063 | ispinesib 0.045
active: [1] -0.314

GABPA (UniProt Q06546)
UniProt Q06546, sequence (Q06546 whole entry, looked up): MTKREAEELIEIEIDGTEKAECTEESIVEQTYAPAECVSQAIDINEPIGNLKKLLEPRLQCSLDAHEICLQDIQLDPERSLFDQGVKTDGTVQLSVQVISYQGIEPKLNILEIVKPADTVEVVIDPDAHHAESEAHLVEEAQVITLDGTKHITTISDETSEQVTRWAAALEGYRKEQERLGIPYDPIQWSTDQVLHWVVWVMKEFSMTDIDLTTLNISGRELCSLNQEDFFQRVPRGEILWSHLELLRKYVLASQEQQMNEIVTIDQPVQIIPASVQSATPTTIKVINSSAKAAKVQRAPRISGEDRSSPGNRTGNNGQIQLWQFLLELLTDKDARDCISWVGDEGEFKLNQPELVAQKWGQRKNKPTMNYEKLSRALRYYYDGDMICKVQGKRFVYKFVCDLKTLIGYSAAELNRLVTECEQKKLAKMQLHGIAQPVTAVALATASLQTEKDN
inactive: [1] 0.01 | filanesib -0.111 | zotarolimus 0.063 | idasanutlin -0.025 | alisertib -0.002 | [2] -0.134 | gefitinib 0.032 | [3] 0.029 | lapatinib 0.048 | pictilisib 0.02 | [4] 0.059 | crizotinib -0.028 | [5] 0.126 | [6] 0.012 | duvelisib 0.089 | gandotinib -0.029 | tozasertib 0.025 | [7] 0.068 | doramapimod -0.018 | ispinesib -0.099

FYB1 isoform 3 (UniProt O15117)
active: duvelisib -0.344
inactive: [1] 0.001 | filanesib 0.06 | idasanutlin -0.106 | alisertib -0.035 | [2] 0.026 | gefitinib 0.103 | [3] 0.134 | lapatinib 0.068 | pictilisib 0.108 | [4] -0.025 | crizotinib -0.11 | [5] 0.046 | gandotinib 0.057 | tozasertib 0.009 | [7] 0.067 | doramapimod 0.021 | ispinesib -0.083

GPNMB (UniProt Q14956)
inactive: [5] -0.151

FAT2 (UniProt Q9NYQ8)
inactive: [1] 0.247 | zotarolimus 0.104 | alisertib 0.208 | [2] 0.031 | [3] -0.024 | lapatinib -0.089 | pictilisib -0.497 | crizotinib -0.148 | [5] 0.131 | [6] 0.306 | duvelisib 0.372 | gandotinib -0.149 | tozasertib -0.184 | [7] 0.121 | doramapimod 0.006 | ispinesib -0.006

GPD1 (UniProt P21695)
UniProt P21695, sequence (P21695 whole entry, looked up): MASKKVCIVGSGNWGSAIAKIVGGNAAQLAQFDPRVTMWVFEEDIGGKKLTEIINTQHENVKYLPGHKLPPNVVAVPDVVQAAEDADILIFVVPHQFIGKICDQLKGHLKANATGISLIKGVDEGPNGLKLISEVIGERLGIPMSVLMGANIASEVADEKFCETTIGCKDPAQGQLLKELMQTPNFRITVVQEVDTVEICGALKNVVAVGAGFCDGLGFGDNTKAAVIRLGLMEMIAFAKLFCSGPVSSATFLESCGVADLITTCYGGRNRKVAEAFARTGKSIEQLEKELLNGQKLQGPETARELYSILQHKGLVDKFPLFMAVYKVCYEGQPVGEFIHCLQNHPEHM
inactive: filanesib -0.083 | zotarolimus 0.022 | idasanutlin -0.289 | alisertib 0.077 | [2] -0.051 | gefitinib 0.368 | [3] 0.111 | lapatinib 0.015 | pictilisib 0.203 | [4] -0.036 | [5] 0.034 | [6] -0.482 | duvelisib 0.124 | gandotinib 0.094 | tozasertib -0.072 | [7] -0.034 | ispinesib 0.046

FCF1 (UniProt Q9Y324)
inactive: [1] -0.026 | filanesib 0.405 | alisertib -0.272 | [2] 0.1 | [3] -0.299 | lapatinib 0.157 | pictilisib -0.262 | [4] 0.06 | crizotinib -0.054 | [5] -0.225 | duvelisib -0.592 | gandotinib 0.155 | tozasertib 0.021 | [7] 0.103 | doramapimod 0.244 | ispinesib -0.095

GINS2 (UniProt Q9Y248)
UniProt Q9Y248, sequence (Q9Y248 whole entry, looked up): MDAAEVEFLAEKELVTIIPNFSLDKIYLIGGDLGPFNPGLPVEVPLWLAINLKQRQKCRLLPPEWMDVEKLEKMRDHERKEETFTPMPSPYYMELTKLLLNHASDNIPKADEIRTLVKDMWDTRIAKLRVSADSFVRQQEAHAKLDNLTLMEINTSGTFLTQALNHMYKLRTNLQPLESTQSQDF
inactive: [1] 0.057 | filanesib -0.021 | zotarolimus 0.29 | alisertib -0.069 | [2] 0.025 | gefitinib 0.035 | [3] -0.089 | lapatinib -0.026 | pictilisib -0.119 | [4] -0.066 | crizotinib -0.036 | [5] -0.046 | [6] -0.15 | duvelisib 0.164 | gandotinib 0.004 | tozasertib 0.145 | [7] 0.247 | doramapimod 0.026 | ispinesib 0.167

FIZ1 (UniProt Q96SL8)
inactive: [1] -0.081 | filanesib 0.078 | zotarolimus 0.048 | alisertib 0.117 | gefitinib 0.001 | [3] -0.108 | pictilisib 0.016 | [4] -0.05 | crizotinib 0.018 | [5] -0.354 | [6] 0.074 | duvelisib -0.251 | gandotinib 0.024 | [7] 0.017 | doramapimod 0.044

HSPA2 (UniProt P54652)
UniProt P54652, sequence (P54652 whole entry, looked up): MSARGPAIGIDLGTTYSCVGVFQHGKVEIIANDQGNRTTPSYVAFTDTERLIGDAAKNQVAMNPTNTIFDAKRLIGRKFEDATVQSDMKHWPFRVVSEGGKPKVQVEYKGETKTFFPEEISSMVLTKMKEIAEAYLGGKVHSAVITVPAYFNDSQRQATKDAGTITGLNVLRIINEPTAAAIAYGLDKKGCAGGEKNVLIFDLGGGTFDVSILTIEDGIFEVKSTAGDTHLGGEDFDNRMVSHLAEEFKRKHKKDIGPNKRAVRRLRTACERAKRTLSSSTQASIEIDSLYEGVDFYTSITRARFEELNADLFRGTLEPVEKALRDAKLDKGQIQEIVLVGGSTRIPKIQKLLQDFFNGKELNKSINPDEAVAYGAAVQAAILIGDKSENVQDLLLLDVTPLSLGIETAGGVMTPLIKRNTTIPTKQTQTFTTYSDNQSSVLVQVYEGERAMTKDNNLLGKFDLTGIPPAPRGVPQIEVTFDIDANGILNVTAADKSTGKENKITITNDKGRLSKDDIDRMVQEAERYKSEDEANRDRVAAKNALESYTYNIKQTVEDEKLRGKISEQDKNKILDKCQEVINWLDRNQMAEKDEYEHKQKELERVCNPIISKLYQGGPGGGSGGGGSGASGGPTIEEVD
inactive: [1] -0.103 | filanesib 0.026 | idasanutlin 0.032 | alisertib -0.077 | gefitinib 0.005 | [3] 0.076 | [4] 0.011 | crizotinib 0.123 | doramapimod -0.003 | ispinesib -0.025

GNL3 (UniProt Q9BVP2)
inactive: filanesib -0.038 | zotarolimus -0.012 | idasanutlin -0.212 | alisertib -0.12 | gefitinib 0.067 | [3] 0.071 | pictilisib 0.061 | [4] 0.126 | [5] -0.009 | [6] 0.065 | duvelisib 0.124 | gandotinib 0.098 | tozasertib -0.079 | [7] -0.053

GPS2 (UniProt Q13227)
active: ispinesib 0.31
inactive: [1] -0.108 | filanesib 0.018 | alisertib -0.067 | [2] 0.135 | gefitinib 0.008 | [3] 0.152 | lapatinib -0.044 | [4] -0.114 | crizotinib 0.019 | [5] 0.208 | tozasertib -0.221 | doramapimod 0.047

ICMT (UniProt O60725)
UniProt O60725, sequence (O60725 whole entry, looked up): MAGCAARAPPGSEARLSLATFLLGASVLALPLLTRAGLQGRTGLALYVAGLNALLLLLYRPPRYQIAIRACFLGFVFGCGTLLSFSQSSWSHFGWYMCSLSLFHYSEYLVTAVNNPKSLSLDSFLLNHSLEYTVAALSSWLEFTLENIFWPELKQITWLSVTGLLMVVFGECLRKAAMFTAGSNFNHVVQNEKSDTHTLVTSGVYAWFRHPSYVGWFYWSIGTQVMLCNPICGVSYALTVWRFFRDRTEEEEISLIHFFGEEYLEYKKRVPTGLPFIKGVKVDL
inactive: [1] -0.083 | filanesib -0.189 | idasanutlin -0.029 | alisertib -0.046 | [2] -0.112 | gefitinib 0.154 | [3] 0.085 | lapatinib 0.206 | [4] 0.099 | crizotinib 0.074 | [5] 0.331 | duvelisib 0.078 | tozasertib -0.518 | [7] -0.107 | doramapimod 0.01 | ispinesib -0.42

GREB1 (UniProt Q4ZG55)
UniProt Q4ZG55, sequence (Q4ZG55 whole entry, looked up): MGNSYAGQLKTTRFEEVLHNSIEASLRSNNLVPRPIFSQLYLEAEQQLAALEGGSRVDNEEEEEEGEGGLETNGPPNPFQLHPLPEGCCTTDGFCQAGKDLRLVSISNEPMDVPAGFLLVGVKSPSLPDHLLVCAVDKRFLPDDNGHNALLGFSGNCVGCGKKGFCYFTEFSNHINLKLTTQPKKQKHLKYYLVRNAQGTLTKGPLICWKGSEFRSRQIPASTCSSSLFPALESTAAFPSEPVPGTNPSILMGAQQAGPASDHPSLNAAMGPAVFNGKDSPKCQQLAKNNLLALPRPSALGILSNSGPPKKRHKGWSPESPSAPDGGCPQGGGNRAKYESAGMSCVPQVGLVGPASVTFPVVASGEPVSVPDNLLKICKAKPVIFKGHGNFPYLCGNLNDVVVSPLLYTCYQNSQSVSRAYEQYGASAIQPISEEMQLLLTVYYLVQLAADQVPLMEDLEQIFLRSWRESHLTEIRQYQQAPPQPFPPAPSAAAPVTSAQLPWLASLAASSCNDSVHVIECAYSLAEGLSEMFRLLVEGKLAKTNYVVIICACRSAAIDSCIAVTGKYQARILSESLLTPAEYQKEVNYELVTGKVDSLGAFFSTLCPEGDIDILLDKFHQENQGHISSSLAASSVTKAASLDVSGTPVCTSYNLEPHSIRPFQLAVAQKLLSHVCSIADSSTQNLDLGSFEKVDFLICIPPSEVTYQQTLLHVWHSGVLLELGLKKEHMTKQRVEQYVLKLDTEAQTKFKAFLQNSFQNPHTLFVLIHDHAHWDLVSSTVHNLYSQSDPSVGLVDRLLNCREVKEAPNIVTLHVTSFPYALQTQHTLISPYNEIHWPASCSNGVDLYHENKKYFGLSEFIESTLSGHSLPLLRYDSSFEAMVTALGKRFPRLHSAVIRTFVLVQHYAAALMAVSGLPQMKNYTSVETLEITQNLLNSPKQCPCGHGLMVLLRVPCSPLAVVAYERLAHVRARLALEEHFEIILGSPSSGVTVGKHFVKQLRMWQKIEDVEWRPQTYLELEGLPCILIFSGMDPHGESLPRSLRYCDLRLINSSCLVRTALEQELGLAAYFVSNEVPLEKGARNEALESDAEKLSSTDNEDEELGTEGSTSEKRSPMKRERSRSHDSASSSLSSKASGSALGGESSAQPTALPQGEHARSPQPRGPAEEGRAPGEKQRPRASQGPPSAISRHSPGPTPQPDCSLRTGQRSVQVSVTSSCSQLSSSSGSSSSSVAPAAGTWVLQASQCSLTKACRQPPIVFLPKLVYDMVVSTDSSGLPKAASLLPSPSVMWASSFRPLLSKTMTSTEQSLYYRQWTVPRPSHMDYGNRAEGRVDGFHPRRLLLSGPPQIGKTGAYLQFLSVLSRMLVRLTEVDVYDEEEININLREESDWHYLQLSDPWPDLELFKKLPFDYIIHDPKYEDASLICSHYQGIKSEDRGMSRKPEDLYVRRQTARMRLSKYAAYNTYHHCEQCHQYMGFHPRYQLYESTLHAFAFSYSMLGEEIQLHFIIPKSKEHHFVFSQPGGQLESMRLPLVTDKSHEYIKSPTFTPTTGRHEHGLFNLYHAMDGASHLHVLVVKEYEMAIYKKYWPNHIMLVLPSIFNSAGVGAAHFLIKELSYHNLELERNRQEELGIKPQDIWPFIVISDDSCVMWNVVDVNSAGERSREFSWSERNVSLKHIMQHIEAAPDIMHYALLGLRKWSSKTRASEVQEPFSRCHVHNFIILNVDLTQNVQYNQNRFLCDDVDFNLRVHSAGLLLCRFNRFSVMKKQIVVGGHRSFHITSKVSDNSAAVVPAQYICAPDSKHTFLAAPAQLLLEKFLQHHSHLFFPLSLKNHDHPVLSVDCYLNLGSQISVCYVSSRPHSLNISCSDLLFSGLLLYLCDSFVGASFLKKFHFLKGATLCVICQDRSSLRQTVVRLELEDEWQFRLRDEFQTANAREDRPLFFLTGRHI
inactive: [1] 0.448 | filanesib 0.074 | zotarolimus 0.07 | idasanutlin -0.023 | [4] 0.121 | crizotinib 0.163 | [5] -0.046 | [6] 0.12 | tozasertib -0.171 | doramapimod -0.007

H3-3A (UniProt P84243)
inactive: filanesib -0.187 | zotarolimus 0.009 | alisertib 0.098 | [2] 0.179 | gefitinib 0.035 | [3] -0.062 | lapatinib -0.042 | [4] 0.082 | [6] 0.038 | duvelisib -0.184 | tozasertib -0.066 | [7] 0.106

FGG (UniProt P02679)
inactive: [2] -0.068 | lapatinib -0.001 | pictilisib -0.367 | gandotinib -0.153 | ispinesib -0.052

GID4 (UniProt Q8IVV7)
UniProt Q8IVV7, sequence (Q8IVV7 whole entry, looked up): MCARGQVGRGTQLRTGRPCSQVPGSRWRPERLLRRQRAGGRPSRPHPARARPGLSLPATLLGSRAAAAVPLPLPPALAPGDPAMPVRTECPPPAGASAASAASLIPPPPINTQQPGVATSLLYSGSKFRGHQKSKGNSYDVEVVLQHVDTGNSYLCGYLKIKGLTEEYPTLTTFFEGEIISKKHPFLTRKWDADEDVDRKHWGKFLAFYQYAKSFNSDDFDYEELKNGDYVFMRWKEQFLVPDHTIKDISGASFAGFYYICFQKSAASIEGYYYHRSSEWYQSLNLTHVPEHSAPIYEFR
inactive: filanesib -0.089 | zotarolimus 0.013 | idasanutlin -0.023 | alisertib -0.074 | [2] 0.097 | gefitinib -0.067 | [3] 0.01 | lapatinib -0.14 | pictilisib 0.024 | [4] 0 | [5] 0.054 | [6] -0.006 | duvelisib 0.009 | gandotinib 0.034 | tozasertib 0.052 | [7] 0.032 | ispinesib 0.044

HDAC1 (UniProt Q13547)
UniProt Q13547, sequence (Q13547 whole entry, looked up): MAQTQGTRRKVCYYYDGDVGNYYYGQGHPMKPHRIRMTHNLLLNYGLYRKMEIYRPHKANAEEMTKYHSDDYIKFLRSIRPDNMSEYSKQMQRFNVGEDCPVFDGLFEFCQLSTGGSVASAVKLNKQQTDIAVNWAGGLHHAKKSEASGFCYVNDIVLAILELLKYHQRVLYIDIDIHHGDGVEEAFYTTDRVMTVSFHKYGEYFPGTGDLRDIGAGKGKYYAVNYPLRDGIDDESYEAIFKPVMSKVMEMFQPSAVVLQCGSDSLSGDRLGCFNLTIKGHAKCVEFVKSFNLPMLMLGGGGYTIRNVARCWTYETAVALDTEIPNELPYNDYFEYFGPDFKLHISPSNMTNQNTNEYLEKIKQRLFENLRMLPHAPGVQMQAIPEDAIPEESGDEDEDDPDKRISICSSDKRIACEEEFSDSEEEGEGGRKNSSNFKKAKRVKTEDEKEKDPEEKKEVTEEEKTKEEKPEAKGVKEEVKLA
inactive: filanesib 0.059 | zotarolimus -0.019 | idasanutlin -0.023 | alisertib 0.031 | [2] 0 | gefitinib 0.025 | [3] 0.024 | lapatinib 0.141 | pictilisib 0.06 | [4] 0.011 | crizotinib 0.084 | [5] 0.001 | [6] 0.115 | duvelisib 0.045 | gandotinib -0.02 | tozasertib -0.033 | [7] 0.06 | doramapimod -0.018 | ispinesib 0.038

IDH3A isoform 2 (UniProt P50213)
UniProt P50213, sequence (P50213 whole entry, looked up): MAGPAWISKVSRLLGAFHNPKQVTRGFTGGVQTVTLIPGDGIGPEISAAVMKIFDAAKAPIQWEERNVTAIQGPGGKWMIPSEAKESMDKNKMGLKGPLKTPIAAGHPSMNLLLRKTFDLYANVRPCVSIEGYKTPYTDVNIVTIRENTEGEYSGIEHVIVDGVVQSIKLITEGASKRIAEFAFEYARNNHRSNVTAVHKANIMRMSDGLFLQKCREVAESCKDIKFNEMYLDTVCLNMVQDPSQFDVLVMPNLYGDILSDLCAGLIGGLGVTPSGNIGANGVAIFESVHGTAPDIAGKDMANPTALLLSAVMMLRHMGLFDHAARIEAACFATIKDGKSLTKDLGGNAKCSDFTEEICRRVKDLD
inactive: [1] 0.32 | zotarolimus -0.056 | idasanutlin -0.246 | gefitinib 0.029 | crizotinib -0.206 | [6] -0.016 | tozasertib -0.141 | doramapimod 0.051
